Results on nine compounds are retold here after PubChem BioAssay (NCI).

Compounds without any hit were thinned out: in the full panel of roughly 83,000, 20% have a hit.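 Growth was measured after 48 h exposure to one concentration of compound in 96-well plates. Values under 10 count as active.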 Values without a mark were called inactive. Calls of active or inactive are those of the source.

What all share (assay): NCI-60 one-dose screen, 48 h (100 = growth as untreated, 0 = no growth, -100 = all killed)
Conditions in all cases: 10 µM unless noted

Experiment [1] concerns SR leukemia.
The subject of experiment [2] is RPMI-8226 leukemia.
Experiment [3] relates to OVCAR-8 ovarian.
Experiment [4] has as its system OVCAR-5 ovarian.
The subject of experiment [5] is OVCAR-4 ovarian.
For experiment [6], the system named is SK-OV-3 ovarian.
Experiment [7] has as its system IGROV1 ovarian.
For experiment [8], the system named is OVCAR-3 ovarian.
Experiment [9] concerns HS 578T breast.
Experiment [10] deals with NCI/ADR-RES ovarian.
Experiment [11] deals with T-47D breast.
In experiment [12] the test system is BT-549 breast.
For experiment [13], the system named is MDA-MB-435 melanoma.
The test system of experiment [14] is SW-620 colon.
For experiment [15], the system named is MCF7 breast.
The subject of experiment [16] is HCT-116 colon.
In experiment [17] the test system is HCC-2998 colon.
The test system of experiment [18] is KM12 colon.
Experiment [19] has as its system MOLT-4 leukemia.

As to `CN[C@@]1(c2ccccc2Cl)CCCC[C@@H]1NCC1CCCO1` (stereo not given in full), the growth in experiment [1] is 95.2%; in [2] it was 104%; in experiment [3], 102%; in [4] it was 97.4%; in experiment [5], 93.8%; in [6] it was 111%. Moreover, the growth in [7] is 102%; in experiment [8], 116%; in experiment [9], 96.3%; in experiment [10] it was 101%; in experiment [11], 93%; in experiment [12], 102%. The growth in experiment [13] is 102%; in experiment [14], 102%; in [15], 98.6%; in [16], 105%; in experiment [17] it was 101%; in experiment [18], 108%.
On to `Oc1c(O)c(Cl)c(Cl)c(Cl)c1Cl`, for which the growth in experiment [1] was 24.3%; in experiment [2], 25.1%; in experiment [3], -4.12% (active); in [4], 77.7%; in experiment [5], 15.8%; in experiment [6], 64%. In addition, the growth in [7] was -33.3% (active); in experiment [8], -11.7% (active); in experiment [9], 34.8%; in experiment [10], 11.7%; in experiment [11], 15.1%; in experiment [12], 52.5%. The growth in experiment [13] was 30.8%; in [14], 28%; in experiment [15], 13.5%; in experiment [16], 16.4%; in experiment [17], 72.8%; in experiment [18] it was 30.4%.
In the case of `Clc1ccc2nnnn2n1`, the growth is 17.3% in experiment [19]; 5.38% (active) in experiment [2]; 74.1% in experiment [3]; 67.1% in [4]; 37.8% in experiment [5]; 92% in experiment [6]. Also, the growth in experiment [8] was -3.95% (active); in experiment [9], 89.6%; in [10] it was 59.2%; in experiment [11], 57.4%; in experiment [12], 29.1%; in experiment [13] it was -1.91% (active). Moreover, the growth was 24.5% in experiment [14]; 19.2% in experiment [15]; -15.9% (active) in experiment [16]; 107% in experiment [17]; -38% (active) in experiment [18].
For the compound `Clc1cccc(NCOOC2(OOCNc3cccc(Cl)c3)CCCCCC2)c1`, the growth was 5.27% (active) in experiment [1]; 91.9% in experiment [2]; 93.9% in experiment [3]; 96.6% in [4]; 97.4% in experiment [5]; 105% in experiment [6]. Besides, the growth in experiment [7] was 7.21% (active); in experiment [8], 97.1%; in experiment [9], 102%; in [10], 61.8%; in [11], 89%; in [12] it was 101%. The growth in [13] is 105%; in [14] it was 107%; in [15] it was 87.2%; in experiment [16], 90.6%; in [17], 107%; in experiment [18] it was 87.9%.
Take `COc1cccc2c1c(C(=O)c1ccco1)cn2Cc1ccc(F)cc1`: the growth was 307% in experiment [19]; 182% in experiment [2]; 108% in experiment [3]; 122% in experiment [4]; 114% in [5]; 122% in [6]. The growth is 8.63% (active) in experiment [7]; 122% in experiment [9]; 104% in experiment [10]; 97.2% in experiment [11]; 116% in [12]; 148% in experiment [13]. In addition, the growth in experiment [14] is 109%; in [15] it was 99.6%; in [16], 111%; in experiment [17], 102%; in experiment [18], 116%.
On to `O=P(N1CC1)(N1CC1)N1CCc2ccccc21`, for which the growth in experiment [3] is 103%; in experiment [4], 112%; in [5] it was 115%; in [6] it was 111%; in experiment [7], 130%; in experiment [8] it was 107%. The growth in experiment [9] is 106%; in experiment [10], 101%; in [11], 111%; in experiment [12], 99.4%; in experiment [13], 111%; in experiment [14], 101%. The growth in experiment [15] is 86.5%; in [16], 94.2%; in experiment [17], 99.5%; in [18] it was 113%.
As to `CN1CCC(c2c[nH]c3ccccc23)C1` (stereo not given), the growth was 96.6% in experiment [1]; 79.7% in [2]; 96.4% in experiment [3]; 77% in experiment [4]; 107% in experiment [5]; 99.4% in experiment [6]. Moreover, the growth in experiment [8] was 103%; in experiment [9], 113%; in [10], 94.5%; in experiment [11] it was 97%; in [12] it was 110%; in experiment [13] it was 97.9%. Further, the growth is 104% in experiment [14]; 94.8% in experiment [15]; 94.2% in experiment [16]; 94.1% in experiment [17]; 107% in experiment [18].
As for `CN1CCC(O)(c2ccc(F)cc2)C(C(=O)c2ccc(F)cc2)C1` (stereo not given), the growth in [2] was -9.61% (active); in experiment [3] it was 102%; in [4], 93.2%; in experiment [5] it was 102%; in experiment [6] it was 102%; in experiment [7], 96.3%. Further, the growth in experiment [8] is 111%; in [9], 101%; in experiment [10], 103%; in [11], 94.7%; in [12], 96%; in experiment [13], 110%. Besides, the growth was 99% in experiment [14]; 85.3% in experiment [15]; 101% in [16]; 101% in experiment [17]; 105% in [18].
`O=C1C=C2C(=CCOC2O)O1` (stereo not given): the growth is -19.1% (active) in [2]; -21.5% (active) in experiment [3]; 41.5% in experiment [4]; 25.4% in [5]; 100% in [6]; 42.9% in experiment [7]. The growth in experiment [8] is -78.6% (active); in experiment [9], 50%; in experiment [10], 0.601% (active); in [11], 13.7%; in [12], 52.8%; in [13], 5.62% (active). The growth in experiment [14] was -47.3% (active); in [15], 13.3%; in [16], -69.5% (active); in experiment [17] it was 93.3%; in [18], 20.5%.
